Test results taken from PubChem BioAssay (NCATS).
Results filed as inconclusive are left out. Calls of active or inactive are those of the source. Calls come from the whole dose curve; as a rule, active = well fitted curve in the direction sought with a large enough effect; inconclusive = small, poorly fitted or top-dose-only effect, or another doubt; inactive = no such curve, though single readings can be large; an effect the other way counts as inactive or inconclusive.

Legend:
[1] = qHTS to identify inhibitors of the type 1 interferon - major histocompatibility complex class I in skeletal muscle: primary screen against the NCATS Pharmaceutical Collection (AID 1347407); settings: human skeletal muscle cells, IFN-b-induced MHC-I HiBiT luminescence, 24 h; series mostly up to 45.9 µM;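 note: luminescence of HiBiT knocked into endogenous HLA-B as interferon-induced MHC class I level; % is set by controls: 0 for no effect and ±100 for the full control effect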
In short: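 Immortalized human myoblasts (C25cl48) with HiBiT knocked into endogenous HLA-B*08:01 were stimulated with 4.0 ng/ml IFN-beta and treated with compounds ([…] top 46 uM) for 24 hrs at 37 C. HiBiT lytic luminescence read.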

[2] = biological target: Protein phosphatase 1D (Homo sapiens) (UniProt O15297); assay: Rhodamine-PBP qHTS Assay for Modulators of WT P53-Induced Phosphatase 1 (WIP1) (AID 1347425); settings: recombinant WIP1, Rhodamine-PBP phosphate fluorescence, real-time; series mostly up to 57.5 µM; note: % of control where 0% means no effect
In short: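 Steps: enzyme with Rh-PBP sensor and compounds, room-temperature incubation of 1 hr, baseline read, addition of VEPPL-pS-QETFS (10 uM final), kinetic fluorescence reads at 525/598 nm. Activity equals final minus baseline signal.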

[3] = Primary qHTS for inhibitors of La Crosse Virus (LACV) - induced cell death in SH-SY5Y cells (AID 1508616); settings: SH-SY5Y LACV cytopathicity rescue, ATP luminescence, 6 d; series mostly up to 9.63 µM;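 note: top concentration of the series differs between compounds; 0% = infected DMSO wells and 100% = uninfected DMSO wells; higher means more rescue of cells from virus-induced death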
In short: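 Readout was luminescence from ATPLite 1step added after a 6-day LACV infection (0.01 MOI) of SH-SY5Y cells that had received pin-transferred compound 24 hr after seeding.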

[4] = biological target: Calcium and integrin-binding protein 1 (Homo sapiens) (UniProt Q99828); assay: Primary qHTS for Identification of Calcium Integrin Binding Protein 1 (CIB1) Competitor (AID 1508620); settings: CIB1-GST / FITC-alphaIIb peptide fluorescence polarization; series mostly up to 114 µM;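 note: GST tagged CIB1 binding a fluorescein labelled alphaIIb integrin peptide tracer; top concentration of the series differs between compounds; % is set by controls: 0 for no effect and ±100 for the full control effect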
In short: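 Fluorescence polarization competition: GST-tagged CIB1 (1 uM final) preincubated with compound 15 min at room temperature, then FITC-labelled alphaIIb peptide (100 nM final) added. After 15 min at room temperature, polarization read at Ex 480/Em 540.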

[5] = qHTS for inhibitors of adenylyl cyclases using a fission yeast platform: a pilot screen against the NCATS LOPAC library (AID 1347410);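 note: plate controls were DMSO vehicle for no effect and DPI positive control for full effect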; settings: S. pombe CHP2027, fbp1-GFP fluorescence, 18 h, yeast expressing mammalian AC9 and human GNAS; series mostly up to 57.5 µM
In short: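 S. pombe CHP2027 (AC9-GNAS-PDE4D2) carrying PKA-repressed fbp1-GFP, incubated 18 h at 30C in EMM with LOPAC compounds at up to 57 uM. GFP gain-of-signal read by laser scanning cytometry; DMSO negative control.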

[6] = qHTS to identify inhibitors of the type 1 interferon - major histocompatibility complex class I in skeletal muscle: primary screen against the NCATS Mechanism Interrogation Plate v5.0 (MIPE) Libary (AID 1347411); settings: iHSKM cells + IFN-b, HiBiT-tagged MHC-I luminescence, 24 h; series mostly up to 45.8 µM;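 note: plate controls were vehicle for no effect and reference inhibitor for full effect; nearly all actives have a fitted effect of over 65% in size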
In short: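 Cells were genome-edited human myoblasts carrying a HiBit tag on endogenous HLA-B. They were treated with IFN-beta (4.0 ng/ml) and titrated compounds (top 46 uM) for 24 hrs before lytic HiBiT detection.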

[7] = Validation qHTS assay for inhibitors of Activation Induced Cytidine Deaminase (AID): UDG Counterscreen signal (AID 1347427); settings: biochemical UDG counterscreen, fluorescence signal; series mostly up to 115 µM; note: 0% is about no effect
In short: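 Counterscreen read of UDG activity (2 U/mL, 4/3x) in the FRET deamination format with AID (1 uM, 4/3x), DJC20/DJC23 substrates (250 nM, 4x), 4 h at room temperature. NaOH stop, fluorescence at 560 ex/665 em.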

[8] = biological target: Single-stranded DNA cytosine deaminase (Homo sapiens) (UniProt Q9GZX7); assay: Validation qHTS assay for inhibitors of Activation Induced Cytidine Deaminase (AID): AID signal (AID 1347429); settings: Recombinant AID, FRET ssDNA deamination with UDG, fluorescence; series mostly up to 115 µM; note: % is set by controls: 0 for no effect and ±100 for the full control effect
In short: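 In this coupled qHTS, AID deaminates a FRET-labelled ssDNA substrate in the presence of UDG over 4 hr at room temperature. Compounds span up to 114 uM final.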

[9] = biological target: Calcium and integrin-binding protein 1 (Homo sapiens) (UniProt Q99828); assay: Validation qHTS for Identification of Calcium Integrin Binding protein 1 (CIB1) Competitor (AID 1508618); settings: CIB1-GST / FITC-alphaIIb peptide fluorescence polarization; series mostly up to 114 µM; note: % is set by controls: 0 for no effect and ±100 for the full control effect
In short: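 In this qHTS validation, the LOPAC set (up to 114 uM) was tested for blocking CIB1 binding to a fluorescein-tagged alphaIIb peptide, with FP detection at 480/540 nm.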

Sequence of Protein phosphatase 1D (Homo sapiens) (O15297 whole entry, looked up): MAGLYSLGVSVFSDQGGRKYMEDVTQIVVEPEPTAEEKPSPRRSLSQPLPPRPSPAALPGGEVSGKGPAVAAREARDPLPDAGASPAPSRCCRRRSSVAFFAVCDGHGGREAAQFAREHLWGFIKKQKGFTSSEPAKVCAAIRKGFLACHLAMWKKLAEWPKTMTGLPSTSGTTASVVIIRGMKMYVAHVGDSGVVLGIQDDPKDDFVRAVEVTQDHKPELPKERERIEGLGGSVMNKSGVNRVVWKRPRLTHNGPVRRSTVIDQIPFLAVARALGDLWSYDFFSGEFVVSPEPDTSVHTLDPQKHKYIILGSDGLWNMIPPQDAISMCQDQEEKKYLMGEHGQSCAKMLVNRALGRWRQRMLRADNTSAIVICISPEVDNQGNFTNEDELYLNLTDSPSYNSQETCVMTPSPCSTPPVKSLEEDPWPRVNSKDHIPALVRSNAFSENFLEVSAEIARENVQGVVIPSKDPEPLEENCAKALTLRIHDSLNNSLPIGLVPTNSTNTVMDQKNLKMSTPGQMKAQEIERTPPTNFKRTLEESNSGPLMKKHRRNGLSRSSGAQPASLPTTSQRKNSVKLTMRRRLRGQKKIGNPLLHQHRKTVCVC
Sequence of Single-stranded DNA cytosine deaminase (Homo sapiens) (Q9GZX7 whole entry, looked up): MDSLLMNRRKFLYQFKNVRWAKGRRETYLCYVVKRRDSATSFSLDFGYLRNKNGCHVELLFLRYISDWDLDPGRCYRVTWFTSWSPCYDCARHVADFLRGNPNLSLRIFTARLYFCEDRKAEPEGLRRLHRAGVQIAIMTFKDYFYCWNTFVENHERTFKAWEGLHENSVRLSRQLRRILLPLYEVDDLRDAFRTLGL
Sequence of Calcium and integrin-binding protein 1 (Homo sapiens) (Q99828 whole entry, looked up): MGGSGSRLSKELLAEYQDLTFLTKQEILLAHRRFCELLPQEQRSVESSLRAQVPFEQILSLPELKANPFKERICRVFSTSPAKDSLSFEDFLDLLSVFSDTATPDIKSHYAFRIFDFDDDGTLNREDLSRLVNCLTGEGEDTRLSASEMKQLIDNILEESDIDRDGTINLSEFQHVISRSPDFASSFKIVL

c1ccc2sc(SN3CCOCC3)nc2c1
inactive: Potency [1] | outcome [2] | Potency [3] | Potency [4]

CCCCCCCCCCCCOCCO
inactive: Potency [1] | outcome [2] | Potency [3] | Potency [4]

O=C1CN(/N=C/c2ccc([N+](=O)[O-])o2)C(=O)N1
inactive: Potency [1] | outcome [2] | Potency [4]

CO[C@@]1(NC(=O)Cc2cccs2)C(=O)N2C(C(=O)O)=C(COC(N)=O)CS[C@@H]21
inactive: Potency [1] | outcome [2] | Potency [3] | Potency [4]

c1ccc2sc(SSc3nc4ccccc4s3)nc2c1
inactive: Potency [1] | outcome [2] | activity change [3] 7.43% [at 1.78 µM] | Potency [4]

Nc1ccc([N+](=O)[O-])cc1O
inactive: Potency [1] | outcome [2] | Potency [4]

C=CCCCCCCCCC(=O)O
inactive: Potency [1] | outcome [2] | Potency [3] | Potency [4]

Cc1cc(O)c2ccccc2c1O
inactive: Potency [1] | outcome [2] | Potency [3] | Potency [4]

COc1cccc2c1C(=O)c1c(O)c3c(c(O)c1C2=O)C[C@@](O)(C(=O)CO)C[C@@H]3O[C@H]1C[C@H](N)[C@H](O[C@@H]2CCCCO2)[C@H](C)O1
inactive: Potency [1] | outcome [2]

Nc1nc2ccc([N+](=O)[O-])cc2s1
inactive: Potency [1] | Potency [3] | Potency [4]

CC1(C)S[C@@H]2[C@H](NC(=O)[C@H](N)c3ccccc3)C(=O)N2[C@H]1C(=O)O
inactive: Potency [1] | outcome [2]

O=C(CS)Nc1ccccc1
inactive: Potency [1] | outcome [2] | Potency [3]

O=C(O)/C=C\C(=O)O
inactive: Potency [1] | outcome [2] | Potency [3] | Potency [4]

O=C(O)Cc1ccc(-c2ccccc2)cc1
inactive: Potency [1] | outcome [2] | Potency [3] | Potency [4]

O=Cc1ccc(O)c(O)c1O
inactive: Potency [1] | Potency [3]

O=C(/C=C/c1ccccc1)NCCO
inactive: Potency [1] | outcome [2] | Potency [3] | Potency [4]

Cc1ccc2c(n1)Oc1ccc(C(C)C(=O)OCC(=O)N(C)C)cc1C2 (stereo not drawn)
inactive: Potency [1] | outcome [2] | Potency [4]

CNC(=O)c1c(I)c(NC(=O)CCCCC(=O)Nc2c(I)c(C(=O)O)c(I)c(C(=O)NC)c2I)c(I)c(C(=O)O)c1I
inactive: Potency [1] | outcome [2] | Potency [3] | Potency [4]

COc1cc2c3cc1Oc1cc(ccc1O)C[C@@H]1c4c(cc(OC)c(O)c4Oc4ccc(cc4)C[C@@H]3N(C)CC2)CC[N+]1(C)C
inactive: Potency [1] | outcome [2] | Potency [3] | Potency [4]

CC(C(=O)O)c1ccc(C(=O)c2ccccc2)s1 (stereo not drawn)
inactive: Potency [1] | outcome [2] | Potency [3] | Potency [4]

c1ccc(CCNc2nc(-c3ccccc3)cs2)cc1
inactive: Potency [1] | outcome [2] | Potency [3] | Potency [4]

NC(=O)C(c1ccccc1)(c1ccccc1)[C@@H]1CCN(CCc2ccc3c(c2)CCO3)C1
inactive: Potency [1] | outcome [2] | Potency [4]

O=C(O)c1ccccc1Nc1cccc(C(F)(F)F)c1
inactive: Potency [1] | Potency [3] | Potency [4]

N=C(N)N
inactive: Potency [1] | outcome [2] | Potency [3] | Potency [4]

CN(C)[C@@H]1C(=O)C(C(=O)NCN2CCCC2)=C(O)[C@@]2(O)C(=O)C3=C(O)c4c(O)cccc4[C@@](C)(O)C3C[C@@H]12 (stereo partly drawn)
inactive: Potency [1] | outcome [2]

O=C(CCN1CCN(CCO)CC1)N1c2ccccc2Sc2ccc(C(F)(F)F)cc21
inactive: Potency [1] | outcome [2] | Potency [3] | Potency [4]

C#C[C@]1(O)CC[C@H]2[C@@H]3CCc4cc(O)ccc4[C@H]3CC[C@@]21C
inactive: Potency [1] | outcome [2] | Potency [4]

CC(=O)SCC(CC(=O)c1ccc(C)cc1)C(=O)O (stereo not drawn)
inactive: Potency [1] | outcome [2] | Potency [3] | Potency [4]

CC(C)(C)c1nnc(NS(=O)(=O)c2ccc(N)cc2)s1
inactive: Potency [1] | Potency [3] | Potency [4]

COc1ccc(-c2cc(=S)ss2)cc1
inactive: Potency [1] | Potency [3] | Potency [4]

CN1CCN(c2cc3c(nn2)Oc2ccccc2N3C)CC1
inactive: Potency [1] | outcome [2] | activity change [3] 13.6% [at 1.78 µM] | Potency [4]

CCOC(=O)c1ccccc1O
inactive: Potency [1] | outcome [2] | Potency [3] | Potency [4]

O=C1NC(=O)/C(=C/c2ccc3nccnc3c2)S1
inactive: outcome [5] | Potency [6] | Potency [7] | Potency [8] | Potency [3]

O=[N+]([O-])c1ccc2c(c1)S(=O)(=O)C=C2
inactive: outcome [5] | Potency [7] | Potency [8]

O=C(NOCC1CC1)c1cc(Br)c(F)c(F)c1Nc1ccc(I)cc1Cl
inactive: outcome [5] | outcome [9]

NC[C@@H]1O[C@H](C23CC4CC(CC(C4)C2)C3)Cc2c1ccc(O)c2O
inactive: outcome [5] | Potency [7] | Potency [8] | Potency [3] | outcome [9]

CC(C)Cc1ccc([C@H](C)C(=O)O)cc1
inactive: outcome [5] | Potency [3]

CN(C)c1nc(N)c(C(=O)N=C(N)N)nc1Cl
inactive: outcome [5] | Potency [7] | Potency [8] | outcome [9]

CC[C@H]1OC(=O)[C@H](C)[C@@H](O[C@H]2C[C@@](C)(OC)[C@@H](O)[C@H](C)O2)[C@H](C)[C@@H](O[C@@H]2O[C@H](C)C[C@H](N(C)C)[C@H]2O)[C@](C)(O)C[C@@H](C)C(=O)[C@H](C)[C@@H](O)[C@]1(C)O
inactive: Potency [6]

Cc1cc2c(cc1Cl)N(C(=O)Nc1ccc(Oc3cccnc3C)nc1)CC2
inactive: outcome [5] | Potency [7] | Potency [8] | Potency [3] | outcome [9]

O=C(Nc1ccccc1)c1cc([N+](=O)[O-])ccc1Cl
inactive: outcome [5] | Potency [7] | Potency [8] | outcome [9]

CN1CCc2cccc3c2C1Cc1ccc(O)c(O)c1-3 (stereo not drawn)
inactive: outcome [5] | Potency [7] | Potency [8] | outcome [9]

COc1ccc(/C=C/C(=O)Nc2ccccc2C(=O)O)cc1OC
inactive: outcome [5] | Potency [6] | Potency [7] | Potency [8] | Potency [3] | Potency [4]

O=S(=O)(c1cccc2c(I)cccc12)N1CCCNCC1
inactive: outcome [5] | Potency [6] | Potency [7] | Potency [8] | outcome [9]

CC(C(=O)O)c1ccc2c(c1)[nH]c1ccc(Cl)cc12 (stereo not drawn)
inactive: Potency [1] | Potency [4]

O=C(/C=C/c1ccc(O)cc1)c1ccc(O)cc1O
inactive: outcome [5] | Potency [7] | Potency [8] | outcome [9]

COc1ccc(-c2cc(=O)c3c(O)c(OC)c(OC)cc3o2)cc1O
inactive: outcome [5] | outcome [9]

O=C(c1cc(O)c(O)c([N+](=O)[O-])c1)c1ccccc1F
inactive: outcome [5] | Potency [7] | Potency [8] | Potency [3]

O=C1NC(=O)/C(=C/c2ccc(-c3ccc(F)cc3O)o2)S1
inactive: outcome [5] | Potency [6] | Potency [7] | Potency [8] | Potency [3] | outcome [9]

C=CCc1cccc(/C=N/NC(=O)CN2CCN(Cc3ccccc3)CC2)c1O
inactive: Potency [6]

CCCCN(CC)c1nc(C)nc2c1c(C)cn2-c1c(C)cc(C)cc1C
inactive: outcome [5] | outcome [9] | Potency [4]
